Experimental data as given in ChEMBL document CHEMBL4513146, “CO-ADD screening of Karazin Kharkiv National University (Ukraine) compounds”.
Measured potencies and affinities stand elsewhere.

What was measured:
[1] = test system: Klebsiella pneumoniae; conditions: Concentration 32 ug.mL-1;; ASSAY_TEST Inhibition of Bacterial Growth; detection method Absorption (OD600); MEDIA CAMHB; plate type 384well; NBS; CORNING #3640; time 18 hr
[2] = test system: Candida albicans; conditions: Concentration 32 ug.mL-1; ASSAY_TEST Inhibition of Fungal Growth; detection method Absorption (OD530)
[3] = test system: Cryptococcus neoformans; conditions: Concentration 32 ug.mL-1; ASSAY_TEST Inhibition of Fungal Growth; detection method Resazurin; Absorption (OD600-OD570); plate type 384well; NBS; CORNING #3640

| Structure (SMILES) | Inhibition [1] [%] | Inhibition [2] [%] | Inhibition [3] [%] |
| --- | --- | --- | --- |
| COc1cccc(-n2ccn3c(SCc4cccc(C(F)(F)F)c4)nnc3c2=O)c1 | -17.2 | 12.49 | -6.54 |
| COc1ccc(NC(=O)Cn2nc3c4cc(-c5ccc(OC)cc5)nn4ccn3c2=O)cc1 | 12.45 | 2.73 | -13.09 |
| COc1ccccc1-n1ccn2c(SCc3ccc(C)cc3)nnc2c1=O | 5.79 | 2.57 | -9.44 |
| Cc1ccccc1Oc1nccn2c(=O)n(CC(=O)Nc3cc(Cl)ccc3Cl)nc12 | 4.89 | 2.23 | -9.52 |
| Cc1cccc(NC(=O)Cn2nc3nc(N4CCCCCC4)ccn3c2=O)c1C | 16.3 | 1.23 | -8.73 |
| Cc1cc(C)cc(Nc2nc(C)cc3nn(CC(=O)Nc4cc(F)ccc4F)c(=O)n23)c1 | 17.33 | 4.37 | -7.31 |
| CCc1ccc(NC(=O)Cn2nc3n(Cc4cccs4)c(=O)c4sccc4n3c2=O)cc1 | 9.1 | 35.62 | -2.93 |
| COc1ccc(NC(=O)Cn2nc3cc(C)nc(Nc4cc(C)cc(C)c4)n3c2=O)cc1 | 10.21 | 1.22 | -8.99 |
| O=c1n(Cc2nc(-c3ccc4c(c3)OCO4)no2)nc2ccc(-c3ccccc3)nn12 | -1.48 | 6.34 | -13.29 |
| Cc1ccc(-c2ccc3nnc(CCC(=O)NCc4cccc(Br)c4)n3n2)cc1 | 20.54 | 1.13 | -54.18 |
| Cc1cc(C)cc(Nc2nc(C)cc3nn(CC(=O)Nc4cc(F)cc(F)c4)c(=O)n23)c1 | 13.54 | 4.35 | -10.24 |
| CCc1ccc(NC(=O)Cn2nc3c4cc(-c5ccc(C)c(C)c5)nn4ccn3c2=O)cc1 | 5.45 | 21.77 | -12.06 |
| CCc1cccc(NC(=O)Cn2nc3c(Sc4ccc(C)cc4C)nccn3c2=O)c1 | -3.14 | 5.97 | -23.88 |
| COCCCNC(=O)CSc1nnc2c(=O)n(Cc3ccccc3F)ccn12 | 15.39 | 4.29 | -16.33 |
| CCc1ccc(NC(=O)CSc2nnc3c(=O)n(-c4ccccc4)ccn23)cc1 | 10.7 | 2.07 | -14.31 |
| CCOc1ccc(-n2ccn3c(SCC(=O)NCc4ccccc4Cl)nnc3c2=O)cc1 | 10.62 | 2.57 | -15.06 |
| Cc1cc2nn(CC(=O)Nc3ccc(F)cc3)c(=O)n2c(Nc2ccccc2C)n1 | 4.2 | 1.24 | -11.54 |
| Cc1ccc(CNC(=O)CSc2nnc3c4cc(-c5ccc(F)cc5)nn4ccn23)cc1 | 11.62 | 2.7 | -29.65 |
| Cc1ccc(C)c(-c2cc3c4nnc(CCC(=O)NCCc5ccc(Cl)cc5)n4ccn3n2)c1 | 12.88 | 1.56 | -40.65 |
| CC(C)c1nnc2c(SCC(=O)Nc3ccc(Br)cc3F)nc3ccccc3n12 | 8.89 | 0.43 | -17.6 |
| COc1cccc(CNC(=O)CCc2nnc3ccc(-c4ccc(C)cc4)nn23)c1 | 5.64 | 2.05 | -1.51 |
| C=Cc1ccc(CN(c2ccc(CC)cc2)S(=O)(=O)c2cccn3c(C)nnc23)cc1 | 2.48 | 4.32 | -7.66 |
| COc1ccc(NC(=O)Cn2nc3c(Sc4cccc(C)c4)nccn3c2=O)cc1Cl | 5.17 | 12.08 | -20.89 |
| CCCN(C)c1nccn2c(=O)n(CC(=O)Nc3ccc(OC)c(Cl)c3)nc12 | 9.65 | 7.19 | -3.69 |
| Cc1ccc(-c2ccc3nn(Cc4cccc(Br)c4)c(=O)n3n2)cc1 | 7.86 | -0.24 | -13.72 |
| CCc1ccccc1Sc1nccn2c(=O)n(CC(=O)Nc3cccc(C)c3)nc12 | 4.48 | -0.7 | -3.25 |
| CCOc1ccc(NC(=O)Cn2nc3c(N4CCCC(C)C4)nccn3c2=O)cc1 (centres undefined) | 13.07 | 0.78 | -15.46 |
| CCCCOc1ccc(-c2cc3c4nnc(SCC(=O)NCc5ccccc5)n4ccn3n2)cc1 | -0.43 | 3.39 | -8.72 |
